The text below walks through data of PubChem BioAssay AID651719 (The Scripps Research Institute Molecular Screening Center, 2012).

Each structure is given as a SMILES string. The whole screen tested about 360,000 compounds, of which about 1,600 (0.44%) were called active. The sample as a whole holds a higher share of actives than the screen did. A number with no mark means an inactive call.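 Rule for the calls: active = inhibition above the screen-wide average plus 3 SD (cut at about 13% in these data); inactive = the rest.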

In this experiment the target is Galanin receptor type 3 (Homo sapiens) (UniProt O60755). As to the kind of experiment: GalR3 antagonists in HEK293 cells, primary screen, cell-based, fluorescence readout (AID 651719).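 Note: forskolin and galanin both at EC90 stimulate the cells; cAMP rise reported by CNG channel membrane potential dye signal; 0% = forskolin plus galanin with DMSO and 100% = forskolin alone.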 As to conditions: HEK293 GalR3-CNG cAMP membrane potential fluorescence; at 3 µM; hits give high values; galR3 body fused to GalR1 C-terminus.
Chain of Galanin receptor type 3 (Homo sapiens) (O60755 1-299 limits assumed): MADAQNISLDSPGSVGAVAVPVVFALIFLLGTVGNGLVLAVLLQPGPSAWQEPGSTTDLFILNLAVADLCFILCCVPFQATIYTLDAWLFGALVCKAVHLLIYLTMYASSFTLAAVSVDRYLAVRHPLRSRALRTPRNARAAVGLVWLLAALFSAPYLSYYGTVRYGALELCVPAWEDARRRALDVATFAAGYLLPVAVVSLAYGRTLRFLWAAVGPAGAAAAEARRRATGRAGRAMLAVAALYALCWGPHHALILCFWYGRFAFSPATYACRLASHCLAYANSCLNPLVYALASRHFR
Consider `COc1ccc(CN2CCCC(C(=O)c3ccc(Cl)cc3)C2)cc1Cn1cncn1` (stereo unspecified), for which the inhibition (as a rule, the drop in the measured response relative to a control, in per cent) is -0.72%.

For `COc1cccc(CNC(=O)[C@H]2CCCN2C(=O)[C@H]2CCCN2C(=O)c2cc(F)cc(F)c2)c1`, the inhibition is -4.4%.

Take `CCOC(=O)N1CCN(C(=O)C[C@H]2C[C@@]3(C(=O)OC)C(=C[C@H](C4CCCC4)O[C@@H]3C)N(Cc3ccccc3)C2=O)CC1`: the inhibition was -2.22%.

For `Cc1ccc(C)c(NC(=O)COC(=O)c2nn(C)c(=O)c3ccccc23)c1`, the inhibition was -2.16%.

For `COc1ccc(N(C(=O)CNC(=O)c2ccco2)C(C(=O)NCC2CCCO2)c2ccccc2)cc1Cl` (stereo unspecified), the inhibition was 17.1% (active).

As for `Nc1nonc1-n1nnc(C(=O)N/N=C/c2cc(Br)ccc2O)c1CSC1=NCCS1`, the inhibition was 76.9% (active).

Take `Cc1nnc(SCC(=O)NNC(=O)c2ccc(Cl)cc2)n1CC1CCCO1` (stereo unspecified): the inhibition was -3.6%.

For `N#Cc1c(N)nc2c3c(sc(=N)c2c1N)NC(=O)CC3c1ccccc1Cl` (stereo unspecified), the inhibition was 62.4% (active).

For the compound `C=CCN1C(=O)N(Cc2ccccc2)c2ccccc2S1(=O)=O`, the inhibition is -6.64%.

For the compound `Cc1occc(=O)c1OCc1ccc(F)cc1`, the inhibition was 5.85%.

Consider `COC(=O)C1=C(C)N(Cc2ccccc2C(F)(F)F)C(=NCC2CC2)NC1c1cccc(Cl)c1` (stereo unspecified), for which the inhibition is -5.91%.

On to `COc1ccc(/C=C/C(=O)OCC(=O)N2CCN(S(=O)(=O)c3ccc(C)cc3C)CC2)cc1OC`, for which the inhibition was -2.95%.

Regarding `COc1ccc(-c2ccc3c(n2)CCCN3S(=O)(=O)c2ccc(C)cc2)cc1`, the inhibition is -6.68%.

For `COc1ccc(Cl)cc1NC(=O)[C@@H]1CCCN1C(=O)c1cccs1`, the inhibition was -4.08%.

`O=C(CCc1ccccc1)Nc1nn[nH]n1`: the inhibition is -3.85%.

For the compound `C=CC[C@]12C[C@@]3(O[C@H](c4ccc(C(F)(F)F)cc4)N=C3C[C@H](c3ccc(OC)cc3)[C@H]1C)N(C1CCN(Cc3ccccc3)CC1)C2=O`, the inhibition was -4.57%.

For `CCN1C(=O)N[C@@H]2C[C@H](C(=O)N3CCCC3)[C@H](C)[C@H](c3ccccc3)C[C@@H]21`, the inhibition is -5.5%.

As for `COc1ccc(OC)c(NC(=O)CSc2nc(N)c(-c3ccccc3)c(=O)[nH]2)c1`, the inhibition was 29.8% (active).

With `Cc1ccc(S(=O)(=O)N2CCCCC2)cc1NC(=O)[C@@H]1CCCN1C(=O)c1cccs1`, the inhibition was -1.7%.

As for `CCOc1ccc(C(=O)Nc2ccc(CN3CCOCC3)cc2)cc1Cl`, the inhibition is -8.84%.

`O=C(NN=Cc1ccco1)C(=O)Nc1ccc(Cl)c([N+](=O)[O-])c1`: the inhibition was -5.99%.

On to `CCCn1nc(C(=O)NNC(=O)CCOc2ccccc2OCC)c2ccccc2c1=O`, for which the inhibition was -2.63%.

For the compound `COCc1cc(N2CCN(C(=O)OC(C)(C)C)C[C@@H]2C)ccc1N1CCN(Cc2ccccc2)[C@H](C)C1`, the inhibition is -0.36%.

For `O=C(O)Cn1c(Cc2ccccc2)nc2ccccc21`, the inhibition was -10.6%.

As to `Cc1ccc2nc(CN(C)C(=O)[C@@H](Cc3ccccc3)NC(=O)[C@H]3O[C@@H](n4ccc(=O)[nH]c4=O)[C@H](O)[C@@H]3O)[nH]c2c1`, the inhibition was -7.44%.

Consider `O=C1[C@@H](c2ccccc2)[C@@H](c2ccccc2)N1c1ccccc1`, for which the inhibition is -1.03%.

For `CC1(C)CC(N2CCN(C(c3ccccc3)c3ccccc3)CC2)=CC(=[N+]2CCCCC2)C1`, the inhibition was 39.8% (active).

With `CC1(C)OC(=O)C2=C(CC(CCc3ccccc3)OC2c2ccc(Cl)cc2)O1` (stereo unspecified), the inhibition is -5.79%.

With `C=CCN=C1NC(c2ccccc2)C(C(=O)OC)=C(C)N1Cc1ccc(C(F)(F)F)cc1` (stereo unspecified), the inhibition is -6.78%.

Consider `O=C(Nc1ccccc1C(=O)N1CCOCC1)c1ccc(CSc2ccccc2)cc1`, for which the inhibition was -0.11%.

For `O=C(CC1C(=O)NCCN1CC(c1ccccc1)c1ccccc1)NCCc1cn[nH]c1` (stereo unspecified), the inhibition is 13.4% (active).

As for `COc1cc(Cl)c(C)cc1NC(=O)[C@@H]1CCCN1C(=O)c1cccs1`, the inhibition is 14% (active).

As for `COc1ccc(C2Nc3ccccc3C(=O)N2c2ccc(Cl)cc2)cc1Cn1cc([N+](=O)[O-])cn1` (stereo unspecified), the inhibition is 28.1% (active).

For `COc1ccc(C2CC(=O)Nc3sc(=N)c4c(N)c(C#N)c(N)nc4c32)cc1OC` (stereo unspecified), the inhibition was 64.7% (active).

With `O=C(N[C@H](C(=O)N1CCC[C@H]1C(=O)NCCc1ccccc1Cl)c1ccccc1)c1ccccc1`, the inhibition is -7.99%.

For the compound `CCCCCCCCN1C(=O)[C@@H](CC(=O)N2CCN(C(=O)OCC)CC2)C[C@@]2(C(=O)OC)C1=C[C@H](C1CCCC1)O[C@@H]2C`, the inhibition is -3.33%.

Regarding `CC(=O)c1c(C)[nH]c(C(=O)COC(=O)c2cccc(S(=O)(=O)N(C)c3ccccc3)c2)c1C`, the inhibition was 78.8% (active).

Turning to `COC(=O)[C@]12C[C@H](CC(=O)NCc3ccc(C)o3)C(=O)N(CCC3=CCCCC3)C1=C[C@H](C(C)(C)C)O[C@@H]2C`, the inhibition was -7.34%.

For `Cc1nc2ccccc2cc1OCc1ccc(F)cc1`, the inhibition was 80% (active).

For `Brc1ccc(OCCn2ccnc2)cc1`, the inhibition is 0.74%.

As for `CCCN1Cc2cccc(C(=O)Nc3ccc(S(=O)(=O)N4CCCCCC4)cc3)c2C1=O`, the inhibition is -8.35%.

Regarding `CCCCCCCCN1C(=O)[C@@H](CC(=O)NCCCC)C[C@@]2(C(=O)OC)C1=C[C@H](C(C)(C)C)O[C@@H]2C`, the inhibition was -5.71%.

For the compound `CCN(CC(=O)NCc1ccc(Cl)cc1)C(=O)CSc1ccccc1`, the inhibition was 46.6% (active).

With `COc1ccc(C2CC(c3cccs3)=Nc3ccccc3S2)cc1OC` (stereo unspecified), the inhibition was -5.75%.

Turning to `CCN(CC(=O)Nc1cc(Cl)ccc1C)C(=O)CSCc1ccccc1`, the inhibition is -6.08%.

For `CSc1ccc(Oc2cccc3c2S(=O)(=O)N([C@H](C)c2ccccc2)C[C@@H](COCc2ccccc2)O3)cc1C`, the inhibition is -3.93%.

As for `Cc1nc(NC(=O)C(C)(C)C)sc1[N+](=O)[O-]`, the inhibition was -6.84%.

Regarding `O=C1COc2ccc(C(=O)COC(=O)c3ccccc3Cl)cc2N1`, the inhibition was -5.73%.

Take `C[C@@H]1ON(C)[C@H]2C[C@H]3c4cc(N5CCOCC5)ccc4CCN3C[C@@H]12`: the inhibition is -4.65%.

Consider `C[C@H](CO)N1C[C@H](C)[C@@H](CN(C)C(=O)Nc2ccccc2F)OCc2cn(nn2)CCCC1=O`, for which the inhibition was -5.31%.

`CC[C@H](NC(=O)[C@H](Cc1ccccc1)NC(=O)[C@H]1O[C@@H](n2cnc3c(=O)[nH]c(N)nc32)[C@H](O)[C@@H]1O)c1ccccc1`: the inhibition was -6.3%.

On to `COc1ccccc1-c1c(C#N)c(N)nc2c1CCC2`, for which the inhibition was -3.19%.

In the case of `CN(CCc1cn[nH]c1)C(=O)CC1C(=O)NCCN1Cc1cccc(Oc2ccccc2)c1` (stereo unspecified), the inhibition was -7.77%.

For the compound `COc1cc2c(cc1OC)C(/C=C/c1ccco1)=NCC2`, the inhibition was -5.84%.

For the compound `COc1ccc(C2Nc3ccccc3C(=O)N2Cc2ccccc2)cc1Cn1nnc2ccccc21` (stereo unspecified), the inhibition is -2.99%.

For the compound `O=C(NCc1ccncc1)C(=O)NCc1ccco1`, the inhibition is -2.62%.

In the case of `O=C(Cc1ncc(C(F)(F)F)cc1Cl)Nc1cccc(Br)c1`, the inhibition was 2.24%.

Turning to `Nc1ncnc2c1ncn2[C@@H]1O[C@H](C(=O)N2CCSC2)[C@@H](O)[C@H]1O`, the inhibition is -5.85%.

On to `CC(CCc1ccccc1)NCC(O)c1cccc([N+](=O)[O-])c1` (stereo unspecified), for which the inhibition was 26.9% (active).

`O=C(CC(O)(C(F)(F)F)C(F)(F)F)Nc1ccc(Cl)c(Cl)c1`: the inhibition was 58.6% (active).

As for `CN(Cc1cccnc1)C(=O)c1cc(COc2ccc3ncccc3c2)on1`, the inhibition was 91.7% (active).

In the case of `COc1ccc(OC)c(NC(=O)CSc2nc(-c3ccccc3)cc(=O)[nH]2)c1`, the inhibition was -1.18%.

With `CCCn1nc(C(=O)NNC(=O)CSCC(=O)Nc2cc(C)on2)c2ccccc2c1=O`, the inhibition was 21.7% (active).

As to `O=C(N[C@H](Cc1ccccc1)C(=O)N1CCCN(Cc2cccs2)CC1)[C@H]1O[C@@H](n2ccc(=O)[nH]c2=O)[C@H](O)[C@@H]1O`, the inhibition was -5.35%.

`CC(=O)c1ccc(S(=O)(=O)NCC2CCN(C(=O)C(=O)c3cccs3)CC2)cc1`: the inhibition is -4.03%.

For the compound `CCOC(=O)/C=C/c1ccccc1O`, the inhibition was -6.85%.

Take `COC(=O)c1c(-c2ccc(OC)cc2)c2c(c3c4ccccc4n(S(=O)(=O)c4ccc(C)cc4)c13)C(=O)N(C)C2`: the inhibition is -6.49%.

With `CC(C)c1c(C(=O)N/N=C/c2ccccc2C(=O)O)nnn1-c1nonc1N`, the inhibition was -9.07%.

On to `C#CCN([C@@H](C)C(=O)OCC)S(=O)(=O)c1ccc(Br)cc1F`, for which the inhibition was -6.91%.

As for `COc1ccccc1CCn1cnc(-c2ccccc2)c1C(C)C`, the inhibition was -9.98%.

Regarding `CSc1nccc(NC(=O)c2ccc(C(C)(C)C)cc2)n1`, the inhibition was 104% (active).

With `O=C(C(=O)N1CCC(CNS(=O)(=O)Cc2ccccc2)CC1)c1cc2ccccc2o1`, the inhibition is -6.6%.

Consider `COCc1c(C(=O)N/N=C\c2cccnc2)nnn1-c1nonc1N`, for which the inhibition was -5.53%.

For `CN1CCCCC(NC(=O)C(C)(C)C)C1=O` (stereo unspecified), the inhibition is -7.34%.

Turning to `CCCCNC(=O)c1ccccc1NC(=O)c1ccccc1N(C)S(C)(=O)=O`, the inhibition was -3.23%.

Regarding `C[C@H](O)[C@@H]1CN2CCc3ccc(-c4ccc5c(c4)OCO5)cc3[C@@H]2C[C@@H]1N(C)C(=O)C1CCCCC1`, the inhibition was -7.4%.

In the case of `CC(C)[C@@H](C)/C=C/[C@@H](C)[C@H]1CC[C@@H]2[C@]1(C)CCC1[C@]23C=C[C@]2(C[C@@H](O)CC[C@]12C)N(c1ccc([N+](=O)[O-])cn1)O3` (stereo partly specified), the inhibition is 2.02%.

As to `COc1ccc(-c2[nH]nc3c2C(c2ccncc2)C(C#N)=C(N)O3)cc1` (stereo unspecified), the inhibition is 16.3% (active).

As for `N#Cc1ccc(OCCCN2CCC(C(O)(c3ccccc3)c3ccccc3)CC2)c(F)c1`, the inhibition is -9.27%.

As for `Cc1cc(N2CCN(C(=O)OC(C)(C)C)C[C@H]2C)ccc1N1CCN(Cc2ccccc2)[C@H](C)C1`, the inhibition was -6.01%.

Regarding `COc1ccc(OC)c2c(N)c(C#N)c(C(F)(F)C(F)(F)F)nc12`, the inhibition was 1.89%.
